# The list is not random: actives were taken first. Their share in the collection is about 8.1%.
# VP16 counter: VP16 counterscreen qHTS for inhibitors of ROR gamma transcriptional activity; Potency, µM (doses to about 53.6 µM), for inactives: top-dose activity, negative = inhibition, most hits filed as inhibitors; 3.5% of 310,000 active; Drosophila S2 Gal4-VP16 UAS-luciferase, luminescence, 20 h; AID 2546, 2010;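 also: Gal4-VP16 expression switched on by copper sulfate through the metallothionein promoter; % is scaled to controls: 0 for no effect and ±100 for the full control effect; nearly all actives have a fitted effect of over 50% in size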
# RORgamma inh: qHTS for inhibitors of ROR gamma transcriptional activity; Nuclear receptor ROR-gamma (Mus musculus), P51450; Drosophila S2 Gal4-RORgamma UAS-luciferase reporter, 20 h; Potency, µM (highest dose often 53.6 µM), for the others: at the top dose activity change, negative = inhibition, actives largely listed as inhibitors; 5.4% of 310,000 active; AID 2551, 2010; also: % is scaled to controls: 0 for no effect and ±100 for the full control effect; nearly all actives have a fitted effect of over 60% in size
# Target sequence (P51450 whole entry, looked up, the tested form may be a part): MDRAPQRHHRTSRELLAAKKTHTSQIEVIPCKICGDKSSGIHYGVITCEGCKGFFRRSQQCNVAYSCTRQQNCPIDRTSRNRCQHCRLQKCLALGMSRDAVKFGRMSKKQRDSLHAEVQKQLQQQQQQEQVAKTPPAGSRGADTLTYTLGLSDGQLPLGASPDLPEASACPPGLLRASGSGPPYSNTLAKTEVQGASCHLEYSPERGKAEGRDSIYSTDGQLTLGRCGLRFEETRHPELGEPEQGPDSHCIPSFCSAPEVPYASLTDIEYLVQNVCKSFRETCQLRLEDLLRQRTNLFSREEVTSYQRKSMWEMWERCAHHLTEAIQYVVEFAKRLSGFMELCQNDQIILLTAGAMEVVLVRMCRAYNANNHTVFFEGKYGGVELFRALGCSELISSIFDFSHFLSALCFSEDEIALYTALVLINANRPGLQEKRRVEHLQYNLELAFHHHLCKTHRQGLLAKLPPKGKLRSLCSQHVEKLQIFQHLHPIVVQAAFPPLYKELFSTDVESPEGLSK
#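 Luciferase reporter read in Schneider cells carrying Gal4-RORγ (mouse) and UAS-Photinus luciferase; cells given compound 1 h before 700 uM copper sulfate induction, then incubated 20 h at ambient temperature.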
# ClpP mod: qHTS Assay for Activators of ClpP | purified B. subtilis ClpP, FRET peptide cleavage, 20 min | Potency, µM (highest dose often 57.5 µM), for the others: at the top dose activity change, negative = active | 1.9% of 340,000 active; active = well fitted falling curve with a large enough effect; inconclusive = small, poorly fitted or top-dose-only effect; inactive = no such curve, though single readings can be large or run the other way; also: the source files actives as falling curves though it sought activators and does not explain the sign; nearly all actives have a fitted effect of over 65% in size
# Target sequence (P80244 whole entry, looked up): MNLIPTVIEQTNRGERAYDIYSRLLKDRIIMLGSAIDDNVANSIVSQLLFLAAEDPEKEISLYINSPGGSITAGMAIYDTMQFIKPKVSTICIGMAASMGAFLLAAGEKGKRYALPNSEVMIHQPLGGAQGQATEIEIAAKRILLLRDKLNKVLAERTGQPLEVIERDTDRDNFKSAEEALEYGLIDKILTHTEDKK
#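 FRET quenching reversal measured ClpP activation: 10 microg/mL B. subtilis ClpP at pH 8 with the FRET-FV decapeptide, read at 430 nm after 320 nm excitation. The 20-min minus 0-min signal was scaled between DMSO/no-enzyme wells and ADEP (5.8 microM final).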
# Epigenetic reg: Quantitative High-Throughput Screen for Regulators of Epigenetic Control; Potency, µM (titrated, usually from 53.9 µM), without a hit: at the highest dose GFP activation, hits mostly activators; AID 1865, 2009; 0.2% of 280,000 active; murine LDR cells, GFP reporter derepression, 30 h; also: % of control where 0% means no effect; nearly all actives have a fitted effect of over 60% in size
#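 Murine LDR cells bearing a silenced CMV-driven GFP reporter were exposed to compound for 30 h at 37 C. After PBS washes, GFP-positive cells (20-120 um objects) counted by laser-scanning microplate cytometry.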
# Sfp inh: qHTS Assay for Inhibitors of Bacillus subtilis Sfp phosphopantetheinyl transferase (PPTase) | Potency, µM, for the others: largest response in the series, negative = inhibition, hits mostly inhibitors | Biochemical Sfp PPTase activity, qHTS | AID 1490, 2009 | 3.5% of 310,000 active;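 also: the enzyme is Sfp with the accession as filed and its product quenches rhodamine fluorescence; 0% = enzyme reaction without inhibitor and -100% = no enzyme wells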
#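 Step 1, compound plus 15 nM Sfp-PPTase, 15 min, room temperature. Step 2, add rhodamine-CoA (5 uM) and BHQ-2-YbbR (12.5 uM). Step 3, read 525/598 nm fluorescence at 0 and 30 min.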
# PINK1 expr mod: A Quantitative High throughput Screen to Identify Chemical Modulators of PINK1 Expression. PINK1 immunofluorescence, high-content cytometry, 24 h. Potency, µM (top dose mostly 76.6 µM), without a hit: top-dose activation (PINK1 increase), most hits filed as activators. 0.2% of 410,000 active. AID 624263, 2012; active = well fitted activation curve with a large enough effect; inconclusive = small, poorly fitted or top-dose-only effect; cell line not stated here; also: % of control where 0% means no effect; nearly all actives have a fitted effect of over 65% in size
#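 PINK1 protein, normally rapidly degraded, was detected by immunofluorescence after 24 hour compound treatment of a stable cell line. Titration data (5 concentrations) came from laser-scanning cytometry, with CCCP-treated wells as controls.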
# * hit, by the source's call; ? = inconclusive; / = no result shown; [ ] = remark or other dose. Unless noted, calls follow the shape of the dose curve; as a rule, active = well fitted curve in the direction sought with a large enough effect; inconclusive = small, poorly fitted or top-dose-only effect, or another doubt; inactive = no such curve, though single readings can be large; an effect the other way counts as inactive or inconclusive. Potency is read from the fitted curve at half-maximal effect.
SMILES,VP16 counter,RORgamma inh,ClpP mod,Epigenetic reg,Sfp inh,PINK1 expr mod
O=C(c1ccc2c(=O)n(-c3ccccc3)c(=S)[nH]c2c1)N1CCCCC1,3.2µM*,8.9µM*,-27%,-1%,-27%,2%
CCN(Cc1ccccc1)S(=O)(=O)c1ccc(F)c(C(=O)Nc2ccc(C(C)C)cc2)c1,/,/,0%,2%,/,-1%
COc1ccc(-n2nc(C(=O)N3CCN(c4cccc(C(F)(F)F)c4)CC3)c3c4ccccc4n(C)c3c2=O)cc1Cl,/,/,-1%,-2%,/,1%
COc1ccc(/C(C)=N/NC(=S)NCc2ccco2)cc1,5.6µM*,2.8µM*,1%,?,-3%,1%
CCOC(=O)c1sc(N)c(C(N)=O)c1C,-3%,-20%,/,0%,32µM*,0%
Cc1cc(CNC(=O)CCN2Cc3cc(Cl)ccc3OC(C)C2)nn1C (centres undefined),/,/,/,/,/,0%
Cc1ccc(-c2c(C(=O)N/N=C/c3ccco3)nnn2-c2nonc2N)cc1,?,6.3µM*,0%,/,8%,0%
COCC(C)Nc1ncnc2c1cnn2-c1ccc(Cl)cc1 (centres undefined),-20%,-13%,28µM*,0%,12%,2%
O=C(CCc1nc2ccccc2n1-c1ccccc1)NCCO,1%,18%,1%,0%,14%,-1%
Nc1ccc2nc(-c3ccc(N)c(Cl)c3)[nH]c2c1,?,-38%,3.5µM*,2%,?,-2%
C=CCn1c(SCC(=O)N2CCOCC2)nc2scc(-c3ccco3)c2c1=O,?,?,-8%,-1%,2.8µM*,-3%
Cc1ccc(CSCC2Nc3ccc(C(=O)N4CCN(c5cccc(C)c5)C(C)C4)cc3NC2=O)cc1 (centres undefined),-4%,0%,/,/,50µM*,/
O=C(NC(=S)Nc1ccc(N2CCOCC2)c(Cl)c1)c1cncc(Br)c1,0.56µM*,1µM*,-19%,0%,?,-1%
Cc1ccc(C)c(NC(=O)c2ccccn2)c1,-3%,-3%,0%,2%,-4%,2%[38.3 µM]
Cn1c(=O)c(/C=C/c2ccccc2)nc2ccccc21,13%,?,?,0%,-5%,3%
O=C(Nc1ccc2[nH]c(=S)sc2c1)c1ccccc1,10%,-23%,/,-2%,50µM*,3%
CC(=O)Nc1ccc(S(=O)(=O)N2CCN(c3nc(NC4CCCC4)c4ccccc4n3)CC2)cc1,?,?,28µM*,?,-6%,-2%
COc1ccc(C(=O)c2ccc(OC)c(OC)c2)cc1OC,-16%,4%,0%,0%,16%,-1%
Cc1ccc(C(=O)c2cn(Cc3ccccc3F)c3cc4c(cc3c2=O)OCO4)cc1,/,/,0%,0%,/,0%
O=C(Nc1nccs1)C1(S(=O)(=O)c2ccc(Cl)cc2)CC1,?,7.1µM*,0%,1%,4%,-1%[38.3 µM]
O=c1[nH]c(=S)c2n[nH]nc2[nH]1,/,/,-2%,/,/,0%
COc1ccc(S(=O)(=O)NCC(c2ccco2)S(=O)(=O)c2cccs2)cc1F (centres undefined),/,/,-1%,0%,/,3%
CCC(CC)c1nnc(NC(=O)[C@@H](NC(=O)c2cccc(C)c2)C(C)C)s1,16µM*,20µM*,/,3%,-8%,1%
Cc1ncc2c(c1CNC(=O)c1ccc3c(c1)OCO3)CCN(C(=O)c1cnsn1)C2,/,/,/,/,/,0%
CCN(Cc1ccncc1)Cc1ccc2c(c1)CN(C(=O)c1ccc(C)cc1)CCO2,/,/,/,/,/,0%
SMILES,VP16 counter,RORgamma inh,ClpP mod,Epigenetic reg,Sfp inh,PINK1 expr mod
O=C(Nc1nc(-c2ccccn2)cs1)c1ccc([N+](=O)[O-])o1,?,?,/,-1%,16µM*,-2%
Cc1cc(NC(=O)c2ccc(F)cc2)ccc1-c1cc2ccccc2oc1=O,/,/,4%,0%,/,3%
CSc1c(SCc2ccccc2)cnn(-c2ccccc2)c1=O,?,?,-2%,2%,9%,0%
CCOCCCn1c(SCC(=O)NCc2ccccc2)nc2c(sc3ccccc32)c1=O,/,/,-2%,17%,/,2%
COC(=O)c1cc(NS(=O)(=O)c2cc(Br)cc3c2N(C(C)=O)CC3)cc(C(=O)OC)c1,/,/,-11%,-1%,/,-1%
Cc1ccccc1N=Nc1c(C)[nH]n(C(N)=S)c1=O,1µM*,0.4µM*,-7%,1%,-10%,-3%
CCN1C(=O)N/C(=C/c2ccc(C)o2)C1=O,?,?,-2%,3%,-97%,1%
CCOC(=O)C1=C(C)N=c2s/c(=C\c3ccc(OC(C)=O)c(OCC)c3)c(=O)n2C1/C=C/c1ccccc1 (centres undefined),3%,4%,-2%,?,45µM*,-2%
CCOC(=O)c1c(NC(=O)Cn2nnc(-c3ccc(Cl)cc3)n2)sc(CC)c1C,-1%,-18%,-21%,-1%,14%,-1%
O=S(=O)(c1ccc(Cl)cc1Cl)n1ccnc1,/,/,1%,10%,/,0%
CCN(CC)S(=O)(=O)c1ccc(C)c(NC(=S)NC2CCCCC2)c1,?,10µM*,/,1%,18%,1%
Cc1cc(C)cc(-n2ccnc2SCC(=O)Nc2ccccc2F)c1,/,/,0%,4%,/,-4%
COc1cccc(OC)c1C(=O)Nc1nnc(-c2cccs2)s1,2%,15%,-25%,10%,-28%,1%
O=C(Nc1nc2ccccc2s1)c1ccc(Cl)s1,-33%,8.9µM*,-18%,3%,14%,8%
COCc1ccc(C(=O)N2CCOc3ccc(CN4CCN(c5ccc(F)cc5)CC4)cc3C2)o1,/,/,/,/,/,0%
O=c1c2ccccc2nc2n1CC/C2=C/N1CCN(c2cccc(C(F)(F)F)c2)CC1,-3%,21%,-2%,-1%,32µM*,-2%[38.3 µM]
CCOc1ccc(NC(=S)Nc2ccccc2C2CC2)cc1,11µM*,2.8µM*,/,-2%,-4%,-1%
CCCCN(C(=O)C1CC(=O)N(Cc2ccc(C)cc2)C1)c1c(N)n(CCCC)c(=O)[nH]c1=O (centres undefined),/,/,22µM*,/,/,0%
CC(=O)N(C)C,/,/,/,-1%,15%,/
S=C1NC=NC2N=CNC12 (centres undefined),8%,4%,/,/,14µM*,/

# Screening data (PubChem)
